FMDV antiviral – blocks foot and mouth disease virus; FMDV antiviral cell-based qHTS; Potency, µM (top dose mostly 57.9 µM), most hits filed as inhibitors; hit rate 1.2% among 410,000; AID 1159524; calls by dose curve; tested in HEK293T cells; further: read-out not given here; nearly all actives have a fitted effect of over 45% in size
Marburg entry inh – blocks Marburg virus binding to or entry into cells; Marburg virus pseudotyped entry inhibition, cell reporter; Potency, µM (doses to about 37.8 µM), actives largely listed as inhibitors; hit rate 1.8% among 300,000; AID 540276; calls by dose curve; tested in HEK293 cells
Lassa entry inh – inhibitors of Lassa virus binding or cell entry; Lassa virus pseudotype entry inhibition, cell reporter; Potency, µM (highest dose often 37.9 µM), most hits filed as inhibitors; hit rate 1.2% among 300,000; AID 540256; calls by dose curve; tested in HEK293 cells; further: nearly all actives have a fitted effect of over 50% in size
HCMV inh – inhibitors of human cytomegalovirus; activity change, negative = inhibition, % at 57.5 µM; hit rate 4.5% among 410,000; HFF cells, HCMV-luciferase reporter, 72 h; hits give low values; in the data active means activity change below about -60%; inconclusive means no clear call, values can overlap the other calls; inactive means above about -39%
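Screen run at 2 compound doses on HFFs infected with reporter HCMV, MOI 1 PFU/cell. Luciferase activity from cell lysates at 72 h post infection gave inhibition relative to buffer-only and Salinomycin wells.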
Hits are given with their value. Shown are actives, neighbours in structure and some others; about 6.2% of the full set was active somewhere.

Screening COc1ccc2nc(N)sc2c1 returned FMDV antiviral inactive, Marburg entry inh inactive, Lassa entry inh inactive and HCMV inh inactive.
For CC(=O)NC1CC2CCCC(C1)N2C(=O)Nc1ccc(Cl)cc1 (stereo unspecified) the results were FMDV antiviral inactive and HCMV inh inactive.
For CC1=C(C(=O)Nc2ccccc2)C(c2ccc(C)cc2)N=C(Nc2nc3ccccc3o2)N1 (stereo unspecified) the results were FMDV antiviral inactive, Marburg entry inh inconclusive, Lassa entry inh inconclusive and HCMV inh -66.7.
`COC(=O)CSc1ncnc2scc(-c3ccccc3)c12` gave FMDV antiviral inactive, Marburg entry inh inactive, Lassa entry inh inactive and HCMV inh inactive.
For CC(C)CC(=O)NC(=S)N1CCN(c2ccc([N+](=O)[O-])cc2Cl)CC1 the results were FMDV antiviral inactive, Marburg entry inh inactive, Lassa entry inh inactive and HCMV inh -67.2.
Screening COc1ccc(C(=O)NCC(c2cccnc2)N2CCc3ccccc32)cc1 (stereo unspecified) returned FMDV antiviral inconclusive, Lassa entry inh inactive and HCMV inh inactive.
Screening COc1ccc(C=C(C#N)c2ccc(OC)cc2)cc1 returned FMDV antiviral inactive, Marburg entry inh 7.9µM, Lassa entry inh inconclusive and HCMV inh inactive.
For COc1ccccc1Cn1c(=S)[nH]c2cc(C(=O)N3CCCC3)ccc2c1=O the results were FMDV antiviral inactive and HCMV inh inactive.
For O=C(NCCCCO)c1c(-c2ccccc2)oc2c1C(OCCCCCO)CCC2 (stereo unspecified) the results were FMDV antiviral inactive and HCMV inh inactive.
`C/C(=N\Nc1nncc2ccccc12)c1cccc(OC(F)F)c1` gave FMDV antiviral inactive, Marburg entry inh inconclusive, Lassa entry inh 2.82µM and HCMV inh inactive.
Screening COC(=O)C1=C(C)N(Cc2ccccc2C(F)(F)F)C(=NCc2ccc(C(F)(F)F)cc2)NC1CCc1ccccc1 (stereo unspecified) returned HCMV inh inactive.
`C/C(=N\NC(=O)CCCNc1ccc(C)cc1)c1ccccn1` gave FMDV antiviral inactive, Marburg entry inh 6.51µM, Lassa entry inh inactive and HCMV inh -66.8.
CCc1ccc2occ(CC(=O)Nc3c(C(=O)c4ccc(C)cc4)oc4ccccc34)c2c1 was read as FMDV antiviral inactive, Marburg entry inh inactive, Lassa entry inh inactive and HCMV inh inactive.
Screening COc1ccccc1NC(=O)NCc1ccco1 returned FMDV antiviral inactive, Marburg entry inh inactive, Lassa entry inh inconclusive and HCMV inh inactive.
Screening CC1=C2CCC[C@]3(C)CCOC23C=CC1=O (stereo partly specified) returned HCMV inh inactive.
Screening Cn1cc(CCCBr)c2ccccc21 returned HCMV inh inactive.
CCOc1ccc(N2C(=O)c3n[nH]c(-c4cccs4)c3C2c2cccc(F)c2)cc1 (stereo unspecified) was read as FMDV antiviral inconclusive, Marburg entry inh inconclusive, Lassa entry inh inconclusive and HCMV inh inactive.
`C[C@@H](N)[C@@H](O)c1ccc(O)c(O)c1` gave Marburg entry inh 13µM and Lassa entry inh inconclusive.
For O=C(NC(=S)Nc1ccc(CN2CCOCC2)cc1)c1ccc2c(c1)OCCO2 the results were FMDV antiviral inconclusive, Marburg entry inh 10µM, Lassa entry inh inactive and HCMV inh inactive.
For Cc1cc(C(=O)COC(=O)c2ccccc2O)c(C)n1Cc1cccs1 the results were FMDV antiviral 28µM, Marburg entry inh 0.82µM, Lassa entry inh 0.33µM and HCMV inh -103.
Screening N#Cc1ccc(/C=N/NC(=O)c2cc(-c3cccs3)nc3ccccc23)cc1 returned FMDV antiviral inactive, Marburg entry inh 6.3µM, Lassa entry inh inconclusive and HCMV inh inactive.
For Cc1occc1C(=O)Nc1cccc(C(F)(F)F)c1 the results were FMDV antiviral inactive, Marburg entry inh inactive, Lassa entry inh inactive and HCMV inh inactive.
For COc1ccc(-n2c(O)c(/C=C3\C=Nc4ccccc43)c(=O)[nH]c2=O)cc1 the results were FMDV antiviral inactive and HCMV inh inactive.
For Cc1ccc(C(=O)/C=C/c2cn(CC(O)CN3CCOCC3)c3ccccc23)cc1 (stereo unspecified) the results were FMDV antiviral inconclusive, Marburg entry inh inconclusive, Lassa entry inh inactive and HCMV inh inactive.
Screening COc1cccc(/C=C2\Oc3ccc(O)cc3C2=O)c1O returned FMDV antiviral 11µM, Marburg entry inh inconclusive, Lassa entry inh inconclusive and HCMV inh inactive.
Screening CC(C)(C)OC(=O)N[C@H](Cc1ccccc1)C(=O)N1CCC[C@@H]1C(=O)O returned FMDV antiviral inactive and HCMV inh -80.
`Cc1nc(N2CCC(C)CC2)c(C#N)c(C)c1[N+](=O)[O-]` gave FMDV antiviral inactive, Marburg entry inh inactive, Lassa entry inh inconclusive and HCMV inh inactive.
`O=c1c(-c2ccc(Cl)cc2)nc2cnc(N3CCNCC3)nc2n1Cc1ccc(F)cc1` gave FMDV antiviral inactive.
For O=C(COC(=O)c1cccc(F)c1)Nc1ccc(Cl)cn1 the results were FMDV antiviral inactive and HCMV inh -99.3.
For C/C(=N\NC(=O)c1ccc(F)cc1)c1ccccn1 the results were FMDV antiviral inactive and HCMV inh -97.7.
For O=C(COC(=O)c1ccccc1)Nc1ccc(Cl)cn1 the results were FMDV antiviral inactive, Marburg entry inh inactive, Lassa entry inh inconclusive and HCMV inh inactive.
Screening Oc1c(CN2CCOCC2)cc(COCc2ccccc2)c2cccnc12 returned FMDV antiviral inactive, Marburg entry inh inconclusive, Lassa entry inh inconclusive and HCMV inh -95.
For O=C(N/N=C/c1ccc(-c2cccc([N+](=O)[O-])c2)o1)[C@H]1C[C@@H]1c1ccccc1 the results were FMDV antiviral inactive, Marburg entry inh inactive, Lassa entry inh 4µM and HCMV inh inconclusive.
`CCOCCOC(=O)c1[nH]c2c(c1C)C(=O)CC(c1cc(OC)c(OC)c(OC)c1)C2` (stereo unspecified) gave FMDV antiviral 28µM, Marburg entry inh inconclusive, Lassa entry inh inactive and HCMV inh -62.
Cc1ccc(C)c(-c2cc(C(=O)Nc3cccnc3)c3ccccc3n2)c1 was read as FMDV antiviral inactive, Marburg entry inh 11.2µM, Lassa entry inh inactive and HCMV inh inactive.
CCCN(CCC)CC(O)Cn1c2ccccc2c2ccccc21 (stereo unspecified) was read as FMDV antiviral inactive, Marburg entry inh 7.08µM, Lassa entry inh inactive and HCMV inh inactive.
Screening CC1CC(C)CN(c2nc(NCc3ccco3)nc(N)c2[N+](=O)[O-])C1 (stereo unspecified) returned FMDV antiviral inconclusive, Marburg entry inh inactive, Lassa entry inh inconclusive and HCMV inh -66.7.
`O=C(Nc1ccc(F)cc1F)NC1CCN(Cc2c(F)cccc2Cl)CC1` gave FMDV antiviral inconclusive, Marburg entry inh inconclusive, Lassa entry inh inconclusive and HCMV inh -68.
